Measured values as given in PubChem BioAssay (NCI).
This is part of a sample that, as a whole, favours compounds with a hit. Of some 79,000 tested, about 15% had one in any assay. Values without a mark were called inactive. The source made the active and inactive calls. Cut-off read from the data, not from the text of the source: active = growth inhibition above about 70%; inactive = the rest.

Tests used:
[1] = NCI Yeast Anticancer Drug Screen. Data for the rad52 strain (AID 147);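 note: 0% = growth of vehicle-treated control cultures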; details: S. cerevisiae rad52 mutant growth inhibition, stronger effect = higher value
Procedure, shortened: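 Compounds are applied to a genetically defined yeast strain lacking normal DNA damage repair, and inhibition of growth is expressed relative to cultures given vehicle only.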

[2] = NCI Yeast Anticancer Drug Screen. Data for the wt1 strain (AID 149);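 note: 0% = growth of vehicle-treated wt1 cultures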; details: S. cerevisiae wt1 strain (SPY 50644) growth inhibition, stronger effect = higher value
Procedure, shortened: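 Readout: yeast growth inhibition, normalised to vehicle controls, in the wt1 strain exposed to test compounds.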

[3] = NCI Yeast Anticancer Drug Screen. Data for the rad50EPP+ strain (AID 151);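 note: 0% = growth of vehicle-treated control cultures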; details: S. cerevisiae rad50 mutant strain, stronger effect = higher value
Procedure, shortened: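 Compounds were applied to the rad50EPP+ yeast strain, which bears a defined DNA repair alteration, and growth inhibition was determined relative to vehicle-treated cultures.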

[4] = NCI Yeast Anticancer Drug Screen. Data for the mgt1 strain (AID 153); details: S. cerevisiae mgt1 mutant growth inhibition, stronger effect = higher value
Procedure, shortened: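 Strain: mgt1 yeast, one of a set carrying defined DNA damage repair or cell cycle control alterations. Compound-treated growth compared with vehicle.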

[5] = NCI Yeast Anticancer Drug Screen. Data for the rad50 strain (AID 155);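 note: 0% = growth of vehicle-only cultures of the same strain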; details: S. cerevisiae rad50 strain growth inhibition, stronger effect = higher value
Procedure, shortened: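 Compounds were tested on a yeast strain with an engineered DNA damage repair alteration; the reported value is growth inhibition normalised to vehicle treatment.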

[6] = NCI Yeast Anticancer Drug Screen. Data for the mec2-1 strain (AID 157); details: S. cerevisiae mec2-1 strain, stronger effect = higher value
Procedure, shortened: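 Strain: mec2-1 (DNA repair/cell cycle alteration). Compound exposure, then growth measured; inhibition expressed relative to vehicle.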

[7] = NCI Yeast Anticancer Drug Screen. Data for the rad14 strain (AID 159);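 note: 0% = growth of vehicle-treated control cultures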; details: S. cerevisiae rad14 strain growth inhibition, stronger effect = higher value
Procedure, shortened: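 Compound-treated yeast with a defined DNA-repair lesion; growth inhibition normalised to vehicle-treated cultures.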

[8] = NCI Yeast Anticancer Drug Screen. Data for the sgs1 mgt1 strain (AID 161);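 note: 0% = growth of cultures given vehicle only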; details: S. cerevisiae sgs1 mgt1 strain, stronger effect = higher value
Procedure, shortened: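 Test agents were incubated with a DNA-repair-mutant yeast strain. Growth was then read and compared against vehicle-treated controls.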

[9] = NCI Yeast Anticancer Drug Screen. Data for the CLN2oe strain (AID 163);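 note: 0% = growth of vehicle-only control cultures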; details: S. cerevisiae CLN2oe strain, stronger effect = higher value
Procedure, shortened: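 Growth of a genetically modified yeast strain is measured after compound exposure and compared with cultures given vehicle alone.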

[10] = NCI Yeast Anticancer Drug Screen. Data for the cln2 rad14 strain (AID 165);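 note: 0% = growth equal to vehicle treated cultures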; details: S. cerevisiae cln2 rad14 strain, stronger effect = higher value
Procedure, shortened: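 Compounds are applied to the cln2 rad14 yeast strain, and growth is then compared with that of vehicle-treated cultures to give inhibition.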

[11] = NCI Yeast Anticancer Drug Screen. Data for the bub3 strain (AID 167); details: S. cerevisiae bub3 mutant strain, stronger effect = higher value
Procedure, shortened: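 Growth of a checkpoint-deficient yeast mutant is measured after compound exposure. Values represent inhibition relative to vehicle.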

[12] = NCI Yeast Anticancer Drug Screen. Data for the wt2 strain (AID 169);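 note: 0% = growth of vehicle-treated yeast cultures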; details: S. cerevisiae wt2 strain growth inhibition, stronger effect = higher value
Procedure, shortened: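 This strain belongs to a panel of yeast strains with defined genetic alterations in DNA damage repair or cell cycle control. Compounds are applied, and growth inhibition is measured against vehicle-treated cultures.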

[13] = NCI Yeast Anticancer Drug Screen. Data for the mlh1 strain (AID 171);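 note: 0% = growth of vehicle-treated control cultures of the same strain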; details: S. cerevisiae mlh1 strain growth inhibition, stronger effect = higher value
Procedure, shortened: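 Growth of the mutant yeast strain after compound exposure, expressed as inhibition relative to vehicle-only controls.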

[14] = NCI Yeast Anticancer Drug Screen. Data for the mlh1 rad18 strain (AID 175); details: S. cerevisiae mlh1 rad18 strain growth inhibition, stronger effect = higher value
Procedure, shortened: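 Read-out is yeast growth inhibition, calculated against vehicle-only controls. The compound was applied to a strain engineered with DNA damage repair alterations.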

[15] = at 5.0 µM (retest, dose inferred, filed as 0.5)
[16] = at 50.0 µM (retest, dose inferred, filed as 5.0)

SMILES: c1c(N2CCOCC2)ssc1=[N+]1CCOCC1
- growth inhibition ([1]; at 1.2 µM): 0%
- growth inhibition ([1]; at 3.7 µM): 0%
- growth inhibition ([1]; at 11.0 µM): -4%
- growth inhibition ([1]; at 33.0 µM): -4%
- growth inhibition ([1]; at 100.0 µM): -2%
- growth inhibition ([2]; at 1.2 µM): -3%
- growth inhibition ([2]; at 3.7 µM): -1%
- growth inhibition ([2]; at 11.0 µM): 0%
- growth inhibition ([2]; at 33.0 µM): 0%
- growth inhibition ([2]; at 100.0 µM): -1%
- growth inhibition ([3]; at 1.2 µM): 1%
- growth inhibition ([3]; at 3.7 µM): 3%
- growth inhibition ([3]; at 11.0 µM): 3%
- growth inhibition ([3]; at 33.0 µM): 3%
- growth inhibition ([3]; at 100.0 µM): 5%
- growth inhibition ([4]; at 1.2 µM): 0%
- growth inhibition ([4]; at 3.7 µM): 2%
- growth inhibition ([4]; at 11.0 µM): -1%
- growth inhibition ([4]; at 33.0 µM): 0%
- growth inhibition ([4]; at 100.0 µM): 1%
- growth inhibition ([5]; at 1.2 µM): -3%
- growth inhibition ([5]; at 3.7 µM): -2%
- growth inhibition [5, 15]: 4%
- growth inhibition ([5]; at 11.0 µM): -5%
- growth inhibition ([5]; at 33.0 µM): -3%
- growth inhibition [5, 16]: 1%
- growth inhibition ([5]; at 50.0 µM): 54.5%
- growth inhibition ([5]; at 100.0 µM): -2%
- growth inhibition ([6]; at 1.2 µM): 0%
- growth inhibition ([6]; at 3.7 µM): -2%
- growth inhibition [6, 15]: 0%
- growth inhibition ([6]; at 11.0 µM): -1%
- growth inhibition ([6]; at 33.0 µM): -1%
- growth inhibition [6, 16]: 3%
- growth inhibition ([6]; at 50.0 µM): 51.1%
- growth inhibition ([6]; at 100.0 µM): 1%
- growth inhibition ([7]; at 1.2 µM): -1%
- growth inhibition ([7]; at 3.7 µM): 0%
- growth inhibition ([7]; at 11.0 µM): 3%
- growth inhibition ([7]; at 33.0 µM): 1%
- growth inhibition ([7]; at 100.0 µM): -2%
- growth inhibition [8, 15]: 4%
- growth inhibition [8, 16]: 2%
- growth inhibition ([8]; at 50.0 µM): 69.1%
- growth inhibition ([9]; at 1.2 µM): 0%
- growth inhibition ([9]; at 3.7 µM): 4%
- growth inhibition ([9]; at 11.0 µM): 3%
- growth inhibition ([9]; at 33.0 µM): 2%
- growth inhibition ([9]; at 100.0 µM): 0%
- growth inhibition [10, 15]: -1%
- growth inhibition [10, 16]: 7%
- growth inhibition ([10]; at 50.0 µM): 20.7%
- growth inhibition ([11]; at 1.2 µM): 0%
- growth inhibition ([11]; at 3.7 µM): 0%
- growth inhibition [11, 15]: -1%
- growth inhibition ([11]; at 11.0 µM): 1%
- growth inhibition ([11]; at 33.0 µM): -2%
- growth inhibition [11, 16]: 6%
- growth inhibition ([11]; at 50.0 µM): 51.5%
- growth inhibition ([11]; at 100.0 µM): -2%
- growth inhibition ([12]; at 1.2 µM): 0%
- growth inhibition ([12]; at 3.7 µM): -1%
- growth inhibition ([12]; at 11.0 µM): 0%
- growth inhibition ([12]; at 33.0 µM): 0%
- growth inhibition ([12]; at 100.0 µM): 1%
- growth inhibition ([13]; at 1.2 µM): -1%
- growth inhibition ([13]; at 3.7 µM): 0%
- growth inhibition ([13]; at 11.0 µM): 0%
- growth inhibition ([13]; at 33.0 µM): 0%
- growth inhibition ([13]; at 100.0 µM): -5%
- growth inhibition [14, 15]: 2%
- growth inhibition [14, 16]: 9%
- growth inhibition ([14]; at 50.0 µM): 82.7% (active)

SMILES: Cn1cc(NC(=O)c2cc(NC(=O)CN=C(N)N)cn2C)cc1C(=O)NCCC(=N)N
- growth inhibition ([1]; at 1.2 µM): 21%
- growth inhibition ([1]; at 3.7 µM): 7%
- growth inhibition ([1]; at 11.0 µM): 56%
- growth inhibition ([1]; at 33.0 µM): 97% (active)
- growth inhibition ([1]; at 100.0 µM): 98% (active)
- growth inhibition ([2]; at 1.2 µM): 17%
- growth inhibition ([2]; at 3.7 µM): 26%
- growth inhibition ([2]; at 11.0 µM): 24%
- growth inhibition ([2]; at 33.0 µM): 85% (active)
- growth inhibition ([2]; at 100.0 µM): 96% (active)
- growth inhibition ([3]; at 1.2 µM): 19%
- growth inhibition ([3]; at 3.7 µM): 1%
- growth inhibition ([3]; at 11.0 µM): 24%
- growth inhibition ([3]; at 33.0 µM): 73% (active)
- growth inhibition ([3]; at 100.0 µM): 96% (active)
- growth inhibition ([4]; at 1.2 µM): 1%
- growth inhibition ([4]; at 3.7 µM): 6%
- growth inhibition ([4]; at 11.0 µM): 5%
- growth inhibition ([4]; at 33.0 µM): 94% (active)
- growth inhibition ([4]; at 100.0 µM): 99% (active)
- growth inhibition ([5]; at 1.2 µM): 0%
- growth inhibition ([5]; at 3.7 µM): 4%
- growth inhibition [5, 15]: -30%
- growth inhibition ([5]; at 11.0 µM): 67%
- growth inhibition ([5]; at 33.0 µM): 97% (active)
- growth inhibition [5, 16]: 87% (active)
- growth inhibition ([5]; at 50.0 µM): 89.2% (active)
- growth inhibition ([5]; at 100.0 µM): 97% (active)
- growth inhibition ([6]; at 1.2 µM): 20%
- growth inhibition ([6]; at 3.7 µM): 18%
- growth inhibition [6, 15]: -11%
- growth inhibition ([6]; at 11.0 µM): 31%
- growth inhibition ([6]; at 33.0 µM): 95% (active)
- growth inhibition [6, 16]: 44%
- growth inhibition ([6]; at 50.0 µM): 87.5% (active)
- growth inhibition ([6]; at 100.0 µM): 99% (active)
- growth inhibition ([7]; at 1.2 µM): 18%
- growth inhibition ([7]; at 3.7 µM): -2%
- growth inhibition ([7]; at 11.0 µM): 35%
- growth inhibition ([7]; at 33.0 µM): 97% (active)
- growth inhibition ([7]; at 100.0 µM): 98% (active)
- growth inhibition [8, 15]: 7%
- growth inhibition [8, 16]: 11%
- growth inhibition ([8]; at 50.0 µM): 84.6% (active)
- growth inhibition ([9]; at 1.2 µM): -1%
- growth inhibition ([9]; at 3.7 µM): 0%
- growth inhibition ([9]; at 11.0 µM): 16%
- growth inhibition ([9]; at 33.0 µM): 96% (active)
- growth inhibition ([9]; at 100.0 µM): 97% (active)
- growth inhibition [10, 15]: -13%
- growth inhibition [10, 16]: 28%
- growth inhibition ([10]; at 50.0 µM): 68.5%
- growth inhibition ([11]; at 1.2 µM): 11%
- growth inhibition ([11]; at 3.7 µM): 18%
- growth inhibition [11, 15]: 6%
- growth inhibition ([11]; at 11.0 µM): 2%
- growth inhibition ([11]; at 33.0 µM): 93% (active)
- growth inhibition [11, 16]: 70% (active)
- growth inhibition ([11]; at 50.0 µM): 87.3% (active)
- growth inhibition ([11]; at 100.0 µM): 97% (active)
